Data as given in PubChem BioAssay AID488890 (Southern Research Specialized Biocontainment Screening …, 2010).
The campaign covered roughly 320,000 compounds. About 1,300 (0.41%) were called active. About 3% were inconclusive and are not listed. How the calls were made is not given here. These entries were drawn from the full list. Results with a measured potency or affinity are listed apart.

assay: growth inhibition of non-replicating M. tuberculosis (AID 488890); conditions: Mycobacterium tuberculosis non-replicating, at 25 µM, stronger effect = higher value;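 further: plate controls were DMSO cells for no effect and high antibiotic wells for full effect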

Row | SMILES | inhibition
1 | CCN1CCCC1CNC(=S)Nc1ccc(C(C)=O)cc1 (stereo not drawn) | 16.8%
2 | COc1cc(/C=C2\N=C(C)OC2=O)cc(OC)c1OC | -3.11%
3 | COc1cc(/C=C2\SC(c3ccc(C)cc3)=NC2=O)cc(OC)c1OC | 16.6%
4 | CCCC1CC(C)(C(=O)CSc2n[nH]c(-c3ccccc3)n2)OC1=O (stereo not drawn) | -9.58%
5 | CCOc1nc2ccccc2cc1/C=C/C(=O)O | 16.5%
6 | O=C1CC(N2CCSCC2)C(=O)N1c1ccccc1 (stereo not drawn) | 17.6%
7 | Cc1ccc(N2C(=O)CC(N3CCSCC3)C2=O)c(C)c1 (stereo not drawn) | 66.2%
8 | COc1ccc(C(=O)O/N=C(/c2cccs2)C(C)(C)C)cc1 | 35.7%
9 | COc1ccc(-c2nnc(NC(=O)Cc3ccccc3)s2)c(OC)c1 | 6.43%
10 | O=C(Nc1nncs1)c1cc2c(s1)CCC2 | 2%
11 | O=C(Nc1nc(-c2ccncc2)cs1)c1ccco1 | -9.61%
12 | COc1ccc(CCNc2nc(-c3cccnc3)cs2)cc1OC | -6.11%
13 | Cc1cccc(Nc2nc(-c3cccs3)cs2)n1 | 3.92%
14 | Cc1cccc(Nc2nc(-c3ccc(F)cc3)cs2)n1 | 18.9%
15 | O=C(Nc1nc(-c2ccccc2)cs1)c1ccco1 | 11.8%
16 | O=C(CCS(=O)(=O)c1ccccc1)Nc1nc(-c2ccc(F)cc2)cs1 | 0.28%
17 | COc1ccc(CCNc2nc(-c3ccncc3)cs2)cc1OC | 15.7%
18 | O=C(CCS(=O)(=O)c1ccccc1)Nc1nc(-c2cccs2)cs1 | 75.7%
19 | O=C1CC(/C=C/c2ccc([N+](=O)[O-])cc2)=Nc2ccccc2N1 | 30.3%
20 | Cc1ccc(C)c(N2N=C(C(=O)O)CCC2=O)c1 | -0.55%
21 | Cc1cc(N2CCN(c3ccccc3)CC2)n2nnnc2n1 | -6.03%
22 | O=C(c1nc2ccccn2c1CNCCCn1nnc2ccccc21)N1CCOCC1 | -59.9%
23 | O=C(CSc1nnc(-c2ccncc2)o1)Nc1ccccc1Cl | -10.3%
24 | Cc1cc(C)cc(N(CCC#N)C(=O)CSc2ncnc3sccc23)c1 | 7.69%

Row | SMILES | inhibition
25 | Cc1ccc(C(=O)N[C@H](C(=O)N2CCN(c3ccccc3F)CC2)C(C)C)cc1 | 9.21%
26 | COc1ccc2cc(C(=O)C3CCCN(C(=O)c4snnc4C)C3)ccc2c1 (stereo not drawn) | 16.9%
27 | O=C(O)c1ccc2noc(-c3ccccc3)c2c1 | 26.3%
28 | COc1ccc(CNC(=O)CN(C(=O)CCC(=O)Nc2ccccn2)c2ccccc2OC)cc1 | 10.4%
29 | c1ccc(Nc2nc(-c3ccncc3)cs2)cc1 | 0.69%
30 | c1ccc(-c2csc(Nc3cccnc3)n2)nc1 | 24.5%
31 | CC(C)(C)[C@H](N)C(=O)N[C@H]1CCC2C3CC=C4C[C@@H](O)CC[C@]4(C)C3CC[C@@]21C (stereo partly drawn) | 67.1%
32 | CC(C)OC(=O)c1cc(C(=O)c2cc(Br)ccc2O)coc1=N | 76.9%
33 | COC(=O)c1cc(C(=O)c2cc(Cl)ccc2O)coc1=N | 36%
34 | O=C(Cc1ccccc1)Nc1nnc(-c2ccco2)o1 | -4.54%
35 | Cc1ccccc1C(=O)Nc1nnc(-c2ccco2)s1 | -20.8%
36 | COc1cc(OC)cc(-c2nnc(NC(=O)CCS(=O)(=O)c3ccccc3)o2)c1 | 78.9%
37 | CC(=O)Nc1nnc(-c2ccco2)o1 | 4.52%
38 | CCCCN(C(=O)CSCC(=O)Nc1ccc(OC)cc1)c1c(N)n(Cc2ccccc2)c(=O)[nH]c1=O | 33%
39 | Cc1ccc[n+](CC(=O)Nc2nc3ccccc3s2)c1 | 2.08%
40 | CN(C(=O)CN1CC=C(c2ccccc2)CC1)c1c(N)n(Cc2ccccc2)c(=O)[nH]c1=O | 8.33%
41 | CN(C(=O)COC(=O)Cc1c(Cl)cccc1Cl)C1CCS(=O)(=O)C1 (stereo not drawn) | -4.22%
42 | CCCCCC(=O)Nc1ccc2ccccc2c1 | 58.5%
43 | CCC(=O)Nc1ccc2ccccc2c1 | 14.1%
44 | CCCCn1c(N)c(N(Cc2ccccc2OC)C(=O)c2ccc(N3CCCC3=O)cc2)c(=O)[nH]c1=O | 18.9%
45 | N#CCSc1ncccc1-c1nc2ccccc2[nH]1 | -0.28%
46 | COc1ccc(Nc2cccccc2=O)cc1 | 3.01%
47 | COc1ccc(Nc2ccccc2C(=O)O)cc1 | 3.87%
48 | Cc1ccc(Nc2ccccc2)cc1 | 1.99%

Row | SMILES | inhibition
49 | Cc1ccc(Nc2cccccc2=O)cc1 | 16.8%
50 | c1ccc(Nc2ccccc2)cc1 | 6.24%
51 | Nc1cccc(Nc2ccccc2)c1 | 2.41%
52 | c1ccc(Nc2cccc3c(Nc4ccccc4)cccc23)cc1 | 42.5%
53 | Nc1ccccc1Nc1cccc(C(F)(F)F)c1 | 47%
54 | Cn1nc(C(=O)NNC(=O)c2cccc(Cl)c2)ccc1=O | 1.12%
55 | O=S(=O)(NC1=NCCCCC1)c1cc(F)ccc1F | -1.39%
56 | CC1(C)Oc2ccc(C(=O)N/N=C/c3ccc(O)cc3)cc2NC1=O | 4.72%
57 | CC(Sc1n[nH]c(N)n1)C(=O)Nc1cccc2ccccc12 (stereo not drawn) | 11%
58 | Cc1nn(-c2ccccc2)c(C)c1/C=N/NC(=O)c1cc(-c2cccs2)[nH]n1 | 47.5%
59 | O=C(Nc1cccc(Br)c1)c1ccc2nc(N3C(=O)CCC3=O)sc2c1 | 3.99%
60 | Nc1c(C(=O)c2ccccc2)sc(Nc2ccccc2)c1S(=O)(=O)c1ccccc1 | 12.2%
61 | COCCCC1CCN(C(=O)C2CCC(=O)N(C3CCCC3)C2)CC1 (stereo not drawn) | -6.84%
62 | CCNc1nc(=S)nc(NC(C)C)[nH]1 | -23%
63 | CC(=O)Nc1ccc(C(=O)OCc2ccc(F)cc2Cl)cc1 | 50%
64 | COc1ccc(NC(=O)/C(C#N)=C/c2c(C)nn(-c3ccc(F)cc3)c2Cl)cc1OC | 9.54%
65 | CCN(CC)S(=O)(=O)c1ccc(N2CC(C(=O)NCCc3ccc(Cl)cc3)CC2=O)cc1 (stereo not drawn) | 28.6%
66 | O=C(N/N=C/c1ccc(F)cc1)c1c(O)c2ccccc2[nH]c1=O | 25.9%
67 | O=C(N/N=C/c1ccccc1)c1c(O)c2ccccc2[nH]c1=O | 58.7%
68 | Cc1ccc(NC(=S)N(CCCN2CCOCC2)Cc2cccnc2)cc1C | -0.2%
69 | CSCCC(NC(=O)OCc1ccccc1)C(=O)O (stereo not drawn) | -8.32%
70 | Cc1ccc(SCC(=O)c2cc(C)c(O)c(C)c2)cc1 | 0.12%
71 | Nc1ccc2oc(-c3ccccc3Cl)cc(=O)c2c1O | -0.76%
72 | O=c1cc(-c2ccccc2Cl)oc2c(Br)ccc(O)c12 | -2.73%

Row | SMILES | inhibition
73 | O=c1cc(-c2ccccc2Cl)oc2cccc(O)c12 | -8.34%
74 | Nc1ccc(O)c2c(=O)cc(-c3ccccc3Cl)oc12 | -0.68%
75 | COc1ccc(-c2[nH]nc3c2C(c2ccc(OC(=O)N4CCOCC4)cc2)C(C#N)=C(N)O3)cc1 (stereo not drawn) | 13.2%
76 | CCc1cccc(C)c1NC(=O)CN(C)Cc1ccccc1F | 23.6%
77 | C[C@H](CO)N1C[C@H](C)[C@@H](CN(C)C(=O)Nc2ccc(C(F)(F)F)cc2)Oc2c(NC(=O)Nc3ccccc3)cccc2C1=O | 32.4%
78 | Cc1ccc(OCCCCN2CCC(C)CC2)c(Br)c1 | 49.3%
79 | CC1CCN(CCCOc2ccc(Br)cc2Cl)CC1 | 33.5%
80 | Cc1ccc(C)c(NC(=S)NCCc2c[nH]c3ccccc23)c1 | 67%
81 | O=[N+]([O-])c1ccc2nc(SCc3cn4cccnc4n3)[nH]c2c1 | -20.2%
82 | NC(=O)CSc1nc2ccc([N+](=O)[O-])cc2[nH]1 | 3.31%
83 | c1ccc2[nH]c(SCc3cn4ccccc4n3)nc2c1 | -0.59%
84 | Clc1ccc2nc(CSc3ncn[nH]3)cn2c1 | -31.7%
85 | CCC(CO)NCc1sccc1C (stereo not drawn) | -5.31%
86 | Cc1cccc(C(=O)NC(=S)Nc2ccc(S(=O)(=O)N3CCN(C)CC3)cc2)c1 | 52.2%
87 | Cc1c(O)ccc(/C=N/Nc2ncccc2[N+](=O)[O-])c1O | -1.95%
88 | O=[N+]([O-])c1cc(/C=N\Nc2ccccn2)ccc1Cl | -14.6%
89 | COc1cc(/C=N/Nc2nc3ccccc3s2)cc([N+](=O)[O-])c1O | 22%
90 | Cc1cc(C(=O)N/N=C/c2cc(Cl)cc([N+](=O)[O-])c2O)c2ccccc2n1 | 54.6%
91 | O=C(N/N=C/c1cc(Cl)cc([N+](=O)[O-])c1O)c1cc(-c2ccccn2)nc2ccccc12 | 4.78%
92 | COc1cccc(/C=N/Nc2ncccc2[N+](=O)[O-])c1OC | 1.4%
93 | CN(C(=O)COC(=O)c1ccccc1SCC(=O)N1CCCC1)C1CCS(=O)(=O)C1 (stereo not drawn) | -9.96%
94 | Cc1ccccc1CCNC(=O)C1CC(O)CN1C(=O)Nc1ccccc1 (stereo not drawn) | -7.09%
95 | O=S(=O)(NCc1ccccc1F)c1cccc(S(=O)(=O)N2CCOCC2)c1 | -6.99%
96 | O=C(NC(=S)Nc1ccc(Cl)cn1)c1cc([N+](=O)[O-])ccc1N1CCOCC1 | 5.35%

Row | SMILES | inhibition
97 | Cc1ccc(S(=O)(=O)N2CCN(C(=O)c3ccccc3)CC2)cc1 | 9.38%
98 | COc1ccc(CCNC(=O)C(=O)c2c(C)[nH]c3ccccc23)cc1 | 12%
99 | COc1ccc(C(=O)NCCC2=CCCCC2)cc1 | 71.4%
100 | NC(=O)NCCC1=CCCCC1 | -8.64%
101 | O=C(NCCc1ccccc1)c1ccc(Br)o1 | 73.4%
102 | O=C(NCCC1=CCCCC1)c1ccc(Cl)cc1 | 76.5%
103 | CCN(CC)C(=O)c1cccc(NC(=O)c2cc(-c3ccccn3)nc3ccccc23)c1 | 57%
104 | Cc1nnc2sc(SCC(=O)Nc3ccc(Br)cc3)nn2c1=O | -4.78%
105 | CCOc1ccccc1C(=O)NC1CC2CCCC(C1)N2C1CC1 (stereo not drawn) | 0.26%
106 | CCOc1ccc(S(=O)(=O)N2CCOCC2)cc1NC(=O)CN1C(=O)NC(C)(c2ccccc2)C1=O (stereo not drawn) | 6.19%
107 | Nc1ncnc(Sc2ccccc2)c1[N+](=O)[O-] | 67.8%
108 | Cc1nc(Sc2ccccc2)c(C#N)c(C)c1[N+](=O)[O-] | 16.8%
109 | C#CCN(CC=C)C(=O)c1ccc(OC2CCN(S(=O)(=O)N(C)C)CC2)cc1 | -9.64%
110 | O=C(CCC1COc2ccccc2O1)Nc1ccc(Cl)cn1 (stereo not drawn) | 79.7%
111 | CC1CCCN(C(=O)C2COc3ccccc3O2)C1 (stereo not drawn) | 57.7%
112 | Cc1ccnc(NC(=O)C2COc3ccccc3O2)c1 (stereo not drawn) | 2.12%
113 | O=C(Nc1ccncc1)C1COc2ccccc2O1 (stereo not drawn) | 29.1%
114 | O=C(Nc1ccccn1)C1COc2ccccc2O1 (stereo not drawn) | 77%
115 | O=C(COC(=O)C1COc2ccccc2O1)Nc1cccc(Cl)c1 (stereo not drawn) | 6.42%
116 | Cc1cccc(NC(=O)C2COc3ccccc3O2)n1 (stereo not drawn) | 75.7%
117 | O=C(C1COc2ccccc2O1)N1CCCC1 (stereo not drawn) | 70.2%
118 | CCOC(=O)CNC(=O)CN1CCC(c2nc3ccccc3[nH]2)CC1 | -5.38%
